These results are taken from ChEMBL document CHEMBL4513216, “Probing the Open Global Health Chemical Diversity Library for Multistage-Active Starting Points for Next-Generation Antimalarials” (ACS Infect Dis, 2020).

Molecules are shown by their SMILES. Among all 69,000 compounds or so, about 8,600 (12%) showed an effect of 50% or more. The sample holds strong results, similar compounds and a random draw of the others, so the mix is not that of the screen.

This test deals with Plasmodium berghei. In words: Screen against P. berghei liver stage (PbLuc), transformed with Luciferase, at 10uM. In kind it is functional, HepG2. The note with it: tested at 10 uM.
On to `Cc1cc(N(C)C)nc(C2COCCN2Cc2cscn2)n1` (centres undefined), for which the INHIBITION was 45.9%.
Take `Cc1ccc(N2CCCN(C(=O)CC3CCCO3)CC2)nn1` (centres undefined): the INHIBITION is given as 35.3%.
Take `O=c1[nH]c2cc(S(=O)(=O)N3CCC(c4ccsc4)CC3)ccc2o1`: the INHIBITION was determined as 16.9%.
For `CCc1nc(C)cc(N2CCCC(C(=O)c3ccc(OC)cc3C)C2)n1` (centres undefined) the value was 83.9%.
In the case of `CCCS(=O)(=O)N1CCC2(CC1)CN(c1ccccn1)CCO2` it was 0%; in that of `O=C1NCCN1C1CCN(Cc2ccccn2)CC1`, -14.2%.
In the case of `O[C@@H]1CCN(CC2CCOC2)[C@H]1Cc1ccccc1` (some centres undefined) it was 46.7%; in that of `O=C1COC2(CCN(Cc3ccco3)CC2)CN1CCn1cccn1`, 4.02%; in that of `Cc1nc(NCCN2CCCC2=O)cc(C2CN(C(C)C)CCO2)n1` (centres undefined), 25%.
In the case of `O=C1CCCCCN1Cc1ncnn1Cc1c(F)cccc1Cl`, the INHIBITION was found to be 5.46%.
For `Cc1cc2c(cc1CNC(Cc1cccs1)c1nccs1)OCO2` (centres undefined), the INHIBITION is on record as 28.375%.
Regarding `Cc1cnc(N2C[C@@H]3[C@@H](C2)OCC(=O)N3CCN(C)C)nc1`, the INHIBITION is on record as 73.3%.
Regarding `CC(=O)N1CCC2(CC1)CNc1ccc(F)cc12`, the INHIBITION was found to be 36.2%.
For `Cc1cccc(-n2c(C)cc(C(=O)N3CCn4c(C)nnc4C3)c2C)c1` the value was 35.3%.
With `Cc1cnc(NC(=O)c2csc(NCC(C)C)n2)s1`, the INHIBITION is listed as 83.8%.
As to `OCCn1nccc1C1CCN(Cc2nc(C3CC3)no2)CC1`, the INHIBITION worked out at 33.7%.
In the case of `CCc1nccn1-c1nccnc1C1CCCN(C(=O)COC)C1` (centres undefined), the INHIBITION was 48.4%.
Turning to `COc1ccc(C(C(=O)O)N(C)CCN2CCOCC2)c(C)c1` (centres undefined), the INHIBITION is 22.5%.
For `CCn1cc(S(=O)(=O)N2CCCCCC2c2cc(C)no2)cn1` (centres undefined) the value was -7.66%.
Consider `Cc1ccc(CNCC2CCCN2c2cccnn2)s1` (centres undefined), for which the INHIBITION amounted to -19.9%.
For `O=C(CCc1ccc(Cl)cc1)N[C@@H]1CC[C@@H](O)[C@@H]1O`, the INHIBITION is reported as 45.75%.
In the case of `Cc1ccccc1NS(=O)(=O)c1cc2c(c(C(=O)O)c1)OCCO2` it was 35.3%.
In the case of `Cn1c(NCC(O)c2ccc(Cl)cc2)c(C#N)c(=O)n(C)c1=O` (centres undefined) it was 19.4%; in that of `O=C(c1ccc[nH]1)N1CC[C@@H](OCC2CC2)[C@@H]1Cc1cccnc1`, -68.6%; in that of `CN(C)CC(=O)N1Cc2cc(N(C)C)ccc2C1c1cnco1` (centres undefined), 33.4%.
In the case of `CC(C)CNC(=O)CN(C)S(C)(=O)=O` it was 40.7%; in that of `CN(Cc1nccn1C)c1ccc(-c2nccn2C)nn1`, -84.1%; in that of `CC(=O)N1CCc2[nH]cnc2C12CCN(C(=O)Cc1ccccn1)CC2`, 8.31%.
For `CC(CNC(=O)NCc1ccco1)N1CCc2sccc2C1` (centres undefined), the INHIBITION is on record as -12.5%.
As to `CN(C)C(=O)C1OC2(CCN(C(=O)N(C)C)CC2)c2ccccc21` (centres undefined), the INHIBITION was 14.1%.
`Cc1ccsc1-c1nnc(C2CCN(Cc3ccc(F)cc3)CC2)o1`: the INHIBITION was 68.2%.
On to `CCSc1cc(C(=O)NCCNC(=O)N(C)C)ccn1`, for which the INHIBITION turned out to be -22.8%.
For `CCN(C(=O)c1ccc2nnc(C3CCN(CCOC)C3)n2c1)C(C)C` (centres undefined) the value was 34%.
In the case of `Cn1cc(N2CCC3(CCN(S(=O)(=O)C4CC4)C3)C2=O)cn1` (centres undefined) it was 15.1%.
For `CCn1cnnc1C1CCN(C(=O)c2cc(F)ccc2OC)CC1` the value was 33.3%; for `Cc1ncc2c(c1CNC(=O)C1(C)CCCO1)CCNC2` (centres undefined), 56.3%.
On to `NC(=O)C(CNC(=O)COCC(F)(F)F)Cc1ccc(F)cc1` (centres undefined), for which the INHIBITION is reported as 17.4%.
Regarding `COCCNC(=O)N1CCN(C(=O)c2nsc3ccc(C)cc23)CC1`, the INHIBITION came out at -32.1%.
Consider `COc1ccc(OC)c(C(O)CNC(=O)Nc2cc(C)nn2C)c1` (centres undefined), for which the INHIBITION is recorded as 10.35%.
As to `c1ccc(CCN2CCN(C3CCOC4(CCOCC4)C3)CC2)nc1` (centres undefined), the INHIBITION worked out at 7.24%.
`O=c1[nH]c2cc3c(cc2cc1CN1CCCC1c1ccccn1)CCC3` (centres undefined): the INHIBITION stood at 56.5%.
For `CCCOCCN1CCC2(CC1)CC(=O)N(Cc1cc(F)cc(F)c1)C2` the value was 64.1%.
For `Cc1cnc2c(c1NCc1ccccn1)c(=O)n(C)c(=O)n2C` the value was 8.31%.
Take `CCc1cnc(N)nc1NC(C)c1cnn(C)c1` (centres undefined): the INHIBITION is on record as 17.8%.
Take `Cc1ccnn1CC(=O)N1CCN(C2CCc3ccccc3C2)CC1` (centres undefined): the INHIBITION is reported as 10.7%.
For `CN(Cc1ccco1)C(=O)CN1CCCCC1Cn1cncn1` (centres undefined) the value was 7.67%.
In the case of `COCc1noc(CN2C(=O)OC[C@@H]2C(C)C)n1` it was 14.6%.
For `Cn1nc(C(=O)N2CCSCC2)cc1NC(=O)c1ccccc1` the value was 7.39%; for `CCCn1nccc1NC(=O)c1ccc(Cl)c(N2CCNC2=O)c1`, 57%; for `Cc1ncc(C(=O)N2CCC(C(=O)NC3CCCC3)C2)c(C)n1` (centres undefined), 19.3%.
With `O=S(=O)(Cc1ccon1)N1CCN(c2ccncc2Cl)CC1`, the INHIBITION is 38.9%.
For `CN(C)CCN1CCO[C@H]2CN(C(=O)N(C)C)C[C@H]21` the value was 33.4%; for `CCC(O)CN(Cc1ccccc1)S(=O)(=O)c1cnc(C)s1` (centres undefined), 52.6%; for `CCS(=O)(=O)N1CCN(C(=O)NC(C)C)CC2(CNC(=O)C2)C1` (centres undefined), 3.25%.
As for `Cc1ccc2c(n1)N(C)CCN(Cc1cnn(C)c1)C2`, the INHIBITION was 49.4%.
With `Cc1ccc2c(c1)C1(CCNCC1)CC2NC(C)C` (centres undefined), the INHIBITION came to -22.7%.
In the case of `Cc1nn(C)c(C)c1-c1cc(-c2cc(CC(=O)O)cs2)nc(N)c1C#N`, the INHIBITION was 45.8%.
Consider `CCN(CC)C(=O)c1nc2c(s1)CCN(Cc1cccc(OC)c1)CC2`, for which the INHIBITION was found to be 66.8%.
In the case of `CN1CC(C(=O)NCCc2ccc3c(c2)OCCO3)CC1=O` (centres undefined), the INHIBITION was found to be 27.7%.
`CCc1cnc(C)nc1N(C)CCCc1cnn(C)c1`: the INHIBITION came to 8.31%.
For `Cn1cnc(S(=O)(=O)NCCCN2CCCC2=O)c1Cl` the value was 4.71%.
For `CC(OCC1CC1)C(=O)Nc1ncccc1I` (centres undefined) the value was 50.4%.
For `COc1cc(N2CCC3(CC2)CN(CCO)c2ccccc23)ncn1` the value was 93.1%; for `CSc1ncc(CN2C[C@@H]3CC[C@H]2CN(C2CCOCC2)C3)cn1`, 9.91%.
With `CC(C)Oc1cccc(CNC(Cc2ccsc2)c2nccs2)c1` (centres undefined), the INHIBITION is listed as 44.3%.
In the case of `O=c1cc(Cn2ccnc2)nc2n1CCCN(Cc1ccncc1)C2` it was -32%.
Consider `CC(C)CN1C(=O)CC[C@H]2CN(C(=O)Cn3ccc(=O)cc3)CC[C@H]21`, for which the INHIBITION amounted to 33.9%.
For `CNc1cnc(CC2COCCN(Cc3ccccc3)C2)cn1` (centres undefined) the value was 9.05%.
In the case of `Clc1cc(Cl)cc(OCCN2CCC(n3cncn3)CC2)c1` it was 62.4%.
Consider `Nc1ncnc2nc(C3CCN(C(=O)Cc4ccccc4)C3)ccc12` (centres undefined), for which the INHIBITION is 6.3535%.
Take `O=C1CC2(CCN(C(=O)c3ccccn3)CC2)Oc2c(Br)cc(Br)cc21`: the INHIBITION is on record as 34.2%.
As for `Cc1nn(C)c(C)c1CNCc1ccc(N2CCOCC2)nc1`, the INHIBITION is 32.8%.
In the case of `CC(NC(=O)Nc1cccnc1N1CCCC1)c1ccn(C)c1` (centres undefined) it was 62.6%.
In the case of `NC(=O)c1cc(C2CCCN(Cc3ccc4c(c3)OCCO4)C2)n[nH]1` (centres undefined) it was 11.8%; in that of `Cc1nn(C)c(C)c1-c1ccc(=O)n(C(C)C(=O)NC2CCCCC2)n1` (centres undefined), 47.6%.
In the case of `CCN(CC1CN(Cc2cccnc2)CCO1)c1cccnn1` (centres undefined) it was 48.3%; in that of `Cc1nn(C)c(C)c1C(C)NCc1ccsc1` (centres undefined), -14.5%.
For `CC(C)C(=O)Nc1ccc(C(O)Cn2nc(-c3cccs3)oc2=O)cc1` (centres undefined), the INHIBITION was 8.9%.
For `CNC(=O)c1cn[nH]c1C1CCN(Cc2cccc(C)c2OC)C1` (centres undefined) the value was 6.32%.
For `CC(C)n1cc(C(=O)N2CCN(c3cccc(C(F)(F)F)c3)CC2)cn1` the value was 62.8%.
As for `CNC(=O)C1CCCN(c2nc3c(-c4ccccc4)csc3c(=O)[nH]2)C1` (centres undefined), the INHIBITION was determined as 11.6%.
With `CC(=O)c1ccc(-c2cnn(CC(=O)Nc3cc(C)nn3C)c2)nc1`, the INHIBITION is 28.7%.
In the case of `CCOc1cc(CNCC2CN(C3CC3)CCO2)ccc1OC` (centres undefined), the INHIBITION worked out at 22.3%.
In the case of `COCc1ccc(C(=O)N2CCCN(Cc3ccc(F)cc3)CC2)s1` it was 14.3%; in that of `O=C([C@H]1COC[C@H]2CN(CC3CC3)C[C@H]21)N1CCOCC1`, 60%; in that of `c1cc(CN2Cc3nnn(CC4CC4)c3C(COCC3CC3)C2)co1` (centres undefined), 29.6%.
In the case of `CCC(=O)N1CCN(c2ncnc3cc4c(cc23)OCCO4)CC1`, the INHIBITION is listed as 41.6%.
For `O=C1OCCN1Cc1nc(C2(c3ccc(F)cc3)CCOC2)no1` (centres undefined) the value was -73.4%.
For the compound `O=C1CCC(C(=O)N2CCOC(Cc3ccccc3Cl)C2)=NN1` (centres undefined), the INHIBITION turned out to be 71.1%.
In the case of `CCS(=O)(=O)N1CCc2c(CN(C)Cc3ccco3)cncc2C1` it was 20.2%; in that of `N#CC1(NC(=O)c2ccc(F)cc2OC(F)F)CCOCC1`, 8.12%.
`CN(C)CCN1CCOCC2(CCCN(C(=O)c3cccn3C)C2)C1` (centres undefined): the INHIBITION is 47.9%.
For `Cc1ccc2c(n1)N(C)CCN(C(=O)NC(C)C)C2` the value was 23.6%.
For the compound `Cc1ccc(CN2CCOC3(CCN(C(=O)C4CCOC4)CC3)C2)cc1` (centres undefined), the INHIBITION was 39.3%.
For `CC(OCC1CC1)C(=O)Nc1ncn(CC(=O)N2CCCCCC2)n1` (centres undefined) the value was 51.7%.
For `CC[C@H](Cn1ncc2ccccc2c1=O)NC(=O)c1ccccn1` the value was 31.3%.
For `CN(C)Cc1nnc2n1CCN(c1cnccn1)CC2` the value was -4.02%; for `CN(C)S(=O)(=O)N1CCCC(c2cccc(Cc3ccc(Cl)cc3)n2)C1` (centres undefined), 82.7%; for `CCN1CC(COc2ccccc2)Oc2ncccc2S1(=O)=O` (centres undefined), 13.9%.
Take `O=C(c1cccnc1)N1C[C@H]2CC[C@@H](C1)N(Cc1cccc(Cl)c1F)C2`: the INHIBITION is listed as -48.4%.
On to `CSc1ncc(CNC(C)c2cnn(-c3ccccc3)c2C)cn1` (centres undefined), for which the INHIBITION is 36.7%.
For `CN(C)C(=O)[C@@]12CCO[C@@H]1CCN(Cc1ccc3c(c1)OCO3)C2` the value was 76.2%; for `CC(=O)c1ccc(S(=O)(=O)N2CCCC2CN2CCCC2)cc1` (centres undefined), 51.1%.
Turning to `CCC(CC)C(=O)N1CCCc2c(cnn2C)C1`, the INHIBITION stood at 31.9%.
